aSyn rescue = inhibitors of alpha-synuclein toxicity in yeast; Yeast expressing alpha-synuclein, growth rescue, BacTiter-Glo, 24 h; Potency, µM (titrated, usually from 46.1 µM), inactives show at the highest dose growth rescue (activation), usual class: activators; hit rate 0.14% among 370,000; AID 652106; also: % of control where 0% means no effect; nearly all actives have a fitted effect of over 65% in size
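Rescue of yeast growth: cells expressing toxic alpha-synuclein, induced in galactose at OD600 0.02, incubated with compound 24 h at 30 C. ATP luminescence quantified growth; inhibitors of toxicity appear as activators.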
TDP43 rescue = inhibitors of TDP-43 toxicity in yeast; Potency, µM (doses to about 46.1 µM), for the others: at the top dose growth rescue (activation), usual class: activators; TDP-43 expressing yeast growth rescue, BacTiter-Glo, 24 h; hit rate 1.8% among 410,000; AID 652104; also: % of control where 0% means no effect; nearly all actives have a fitted effect of over 50% in size
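In this qHTS, compounds that restore growth of yeast expressing TDP-43 appear as activators. Cells (OD600=0.02, galactose medium, raffinose-pregrown) are incubated with compound 24 hr at 30 deg C and growth is quantified by BacTiter-Glo.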
Abeta rescue = A-beta toxicity reversal in yeast; yeast expressing A-beta42, growth rescue, OD600, 48 h; response scale: 0% DMSO, 100% iron-clioquinol control; Potency, µM (doses to about 46.1 µM), actives largely listed as activators; hit rate 0.063% among 410,000; also: nearly all actives have a fitted effect of over 55% in size
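Growth rescue measured by 600 nm absorbance after 48 h yeast culture at 30 C with compound. Values normalized between DMSO and an equimolar ferric chloride plus clioquinol control.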
FUS yeast rescue = FUS proteinopathy suppression in yeast; S. cerevisiae FUS-expressing, growth rescue, OD600, 24 h; Potency, µM (doses to about 76.6 µM), most hits filed as activators; hit rate 0.24% among 390,000; AID 1347120;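 also: plate controls were DMSO vehicle for no effect and reference control for full effect; nearly all actives have a fitted effect of over 55% in size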
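Yeast expressing FUS under galactose induction, OD 0.005 in 2% galactose medium; compounds in a dilution series, 24 h at 30C. Growth rescue by absorbance at 600 nm; CP55940 positive control, DMSO negative.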
Active calls of the source: *; i = inactive; ? = inconclusive; . = no result given; [ ] = another dose, or the depositor's remark. Shown are actives, neighbours in structure and some others; about 2.1% of the full set was active somewhere. Calls follow the shape of the dose curve; as a rule, active = well fitted curve in the direction sought with a large enough effect; inconclusive = small, poorly fitted or top-dose-only effect, or another doubt; inactive = no such curve, though single readings can be large; an effect the other way counts as inactive or inconclusive. Potency is read from the fitted curve at half-maximal effect.

SMILES | aSyn rescue | TDP43 rescue | Abeta rescue | FUS yeast rescue
CN(C)c1ccc(/C=N\NC(=O)c2cccc(S(=O)(=O)N(C)C)c2)cc1 | . | . | . | i
Cc1ccc(-n2c(SCC(=O)Nc3ccc(S(=O)(=O)Nc4cc(C)nc(C)n4)cc3)nnc2-c2ccc(C(C)(C)C)cc2)cc1 | . | . | . | 22µM*
OC(c1cccc(Cl)c1)c1nc(-c2cc3ccccc3o2)cs1 (stereo unspecified) | -44% | 35µM* | i | i
COc1cccc2sc3ccc(C#Cc4ccc(N)cc4)cc3c(=O)c12 | 1% | -2% | i | 32µM*
Cc1cccc(C)c1NS(=O)(=O)c1ccc(-c2cnc(C3CC3)o2)cc1 | ? | 25µM* | i | i
Cc1ccccc1-n1c2nc(=O)[nH]c(=O)c-2cc2c(Cl)cccc21 | . | 3.5µM* | i | i
CCCCCCCCCCCCOC(=O)N1CCN(/[N+]([O-])=N/Oc2ccc([N+](=O)[O-])cc2[N+](C)=O)CC1 | -47% | . | . | .
CC(=O)N(Cc1cccnc1)c1nc2c(C)cccc2s1 | . | ? | i | i
CCOc1ccc(C(=O)N2CCN(Cc3cc(=O)n4nc(-c5ccccc5Cl)sc4n3)CC2)cc1 | . | 15% | i | i
CCCCc1ccc(NC(=S)NCc2cccc(OC)c2)cc1 | -17% | -6%[0.397 µM] | 10µM* | i
O=C(c1ccc(F)cc1)C(CN1CCOCC1)c1ccccc1 (stereo unspecified) | 5% | 18µM* | i | .
Cc1ccccc1C(=O)Nc1cccc(C(=O)OCc2cc(=O)n3ccsc3n2)c1 | . | 3% | i | i
O=c1c2ccccc2oc2cc(C#Cc3ccccn3)ccc12 | 1% | ? | i | i
COc1ccc(Cn2ccc3ccc(-c4ccc5ccn(Cc6ccc(C#N)cc6)c5c4)cc32)cc1 | . | . | . | i
CCCC(=O)NC1CC(=O)N(c2ccc3c(c2)OCCO3)C1 (stereo unspecified) | . | 9% | i | i
COc1ccc(C2C(C(=O)Nc3ccc(F)cc3F)CCC(=O)N2c2ccc(OC)cc2)cc1 (stereo unspecified) | . | . | . | i
COc1ccc(CNC(=O)c2oc3c(c2C)-c2nn(Cc4ccc(Cl)cc4)cc2CC3)cc1 | . | 15% | i | ?
Cc1cccc(NC(=O)CSc2nccn2Cc2ccc(F)cc2)c1C | . | ? | i | i
CC(=O)OC[C@@H]1CN(Cc2cccc(C(F)(F)F)c2)C[C@H](n2cnc3c(NCc4ccco4)ncnc32)O1 | 3% | 11µM* | i | ?
Cc1c(CC(=O)N2CCCCC2)c(=O)oc2cc3occ(C(C)(C)C)c3cc12 | . | 14% | i | i
CCOC(=O)/C(=C\c1ccc(Cl)cc1)c1nc2sc(C)c(C)c2c(=O)[nH]1 | -54% | 18µM* | i | i
Cc1ccc(Cn2c(C(=O)O)c(CNCc3ccccc3Cl)c3ccc(C)cc32)cc1 | . | 11% | i | i
COc1ccc(C/C(N)=N/OC(=O)c2ccc(Cl)cc2)cc1 | -16% | ? | i | i
O=C(CSc1nnc(-c2cccc(Cl)c2)n1Cc1ccco1)c1ccc(F)cc1 | . | . | . | i
CC(C)[C@H]1Cn2nnc(-c3ccccc3)c2Cn2c3ccccc3c(=O)n21 | . | . | . | i
SMILES | aSyn rescue | TDP43 rescue | Abeta rescue | FUS yeast rescue
O=C(Nc1cccc(-c2nc3cccnc3s2)c1)c1cccc(Br)c1 | . | 6.3µM* | i | i
O=C1c2ccccc2C(=O)N1CCc1c(-c2[nH]c3ccccc3c2CCN2C(=O)c3ccccc3C2=O)[nH]c2ccccc12 | 0% | 20% | i | i
Cc1cc(C)cc(Cn2ncc(Cl)c(Cl)c2=O)c1 | 1% | 18µM* | i | .
COCCN1C(=O)C(=O)/C(=C(/O)c2ccc(S(=O)(=O)N3CCOCC3)cc2)C1c1cccc(O)c1 (stereo unspecified) | 4% | -10% | i | i
O=[N+]([O-])c1ccc(N2CCN(c3ccccc3O)CC2)c(Cl)c1 | 5% | 14% | i | i
Cc1cc(C)c([N+](=O)[O-])cc1-c1ccc(/C=N/c2c(-c3ccco3)nc3ccccn23)o1 | 4% | 14µM* | i | i
CC1CCCCN1C(=O)c1cccc(NC2=C(Cl)C(=O)N(Cc3ccccc3)C2=O)c1 (stereo unspecified) | 16% | 18µM* | i | i
CN1CCc2nc3sc(C(=O)Nc4cccc(C#N)c4)c(N)c3cc2C1 | . | 18µM* | i | ?
Brc1ccc(-c2csc(N3CCNCC3)n2)cc1 | . | . | . | i
CNc1nc(Nc2ccc(C)c(Cl)c2)c2cnn(C)c2n1 | 1% | 14µM* | i | i
CS(=O)c1ccccc1-c1nc(-c2cccc(Cl)c2)no1 (stereo unspecified) | 7% | 13µM* | i | i
COc1ccccc1Cc1c(-c2ccco2)nc2c(C)cc(Br)cn12 | -71% | ? | i | i
CN(C)C(=O)COc1ccccc1C(=O)OCC(=O)N(CCC#N)c1ccccc1 | 0% | . | . | .

Bioassay records: PubChem BioAssay, National Center for Advancing Translational Sciences (NCATS)
